Several values for one entry are separate records, joined by “and”; a condition that tells them apart may be missing. Equal values may be shown once. Compounds without any hit were thinned out: in the full panel of roughly 83,000, 20% have a hit.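 How to read the values: 0–100, growth inhibition (40 = 60% inhibited); 0, no net growth; -100 to 0, cell death (-40 = 40% of starting cells died; -100 = all dead).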 Unmarked numbers belong to inactive results. Activity calls are given as the source filed them. How the source made its calls: active means growth percent below 10; inactive means the rest.

The assay has as its system MDA-MB-468 breast. The assay is described as follows: NCI-60 one-dose screen, 48 h (100 = growth as untreated, 0 = no growth, -100 = all killed). Particulars: 10 µM unless noted.
Take `O=c1[nH]c(=O)n(Cl)c(=O)n1Cl`: the growth was 106% and 117%. The value for `CC/C(=C(\c1ccc(OCCN2CCOCC2)cc1)c1ccc(OC(=O)Cc2ccccc2)cc1)c1ccc(Cl)cc1` was 104%. Regarding `CCC1(C)CC(CCNCc2ccccc2O)(c2ccc(C)cc2)CCO1` (centres undefined), the growth was 110%. The value for `COC(=O)[C@@H](C)C[C@H](Cc1ccccc1)NC(=O)c1csc([C@@H](C[C@H](C(C)C)N(C)C(=O)[C@@H](NC(=O)[C@H]2CCCCN2C)C(C)C)OC(C)=O)n1` was -11.2% (active).

The values are drawn from PubChem BioAssay (NCI).
